The nature of test [1]: resazurin metabolic signal in HepG2 cells – cell-based, resazurin fluorescence, 24 h, PK04 Diversity Set, profiling panel (AID 1172). Also: test concentration not given here. Conditions: HepG2 viability, higher = more signal. On the technique in general: The colour change of resazurin is a common sign of viable cells or microbes.
Test [2] is described as follows: budding yeast growth changes without added modifier – OD600, strain BY4716, 24 h, basal condition, primary screen (AID 1173). The conditions noted are these: S. cerevisiae BY4716 growth, OD600, 24 h; higher = more signal, called active from +8 up or from −8 down.
The nature of test [3]: viability profiling in MM1S myeloma cells – cell-based, resazurin fluorescence, basal, 24 h, PK04 Diversity Set, profiling panel (AID 1174).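 Also: MM1S multiple myeloma cell line; test concentration not given here.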 The conditions noted are these: higher = more signal, called active from +8 up or from −8 down.
Test [4] has as its target Dihydroorotate dehydrogenase (quinone), mitochondrial (Plasmodium falciparum (isolate 3D7)) (UniProt Q08210). The test can be described thus: inhibition of P. falciparum DHODH – biochemical, C-terminal His tag, absorbance 600 nm, primary screen (AID 1175).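 Also: recombinant parasite enzyme with a five histidine tag at its C terminus; test concentration not given here.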 Conditions: PfDHODH enzyme, DCIP absorbance 600 nm; higher = more signal, called active from +8 up or from −8 down.
Test [5] is described as follows: inhibition of PAO1 biofilm formation – strain PAO1, LB-PBS medium, absorbance 600 nm, primary screen (AID 1176). Also: test concentration not given here. Conditions: P. aeruginosa PAO1 growth/biofilm, A600, 12 h; higher = more signal.
Test [6] is described as follows: growth modulation of vineyard yeast isolate – strain RM11-1a, OD600, basal, 24 h, primary screen (AID 1177).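 Also: cultures grown under basal conditions with no added stressor; test concentration not given here.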 The conditions noted are these: S. cerevisiae RM11-1a growth, OD600, 24 h; higher = more signal, called active from +8 up or from −8 down.
Test [7] is described as follows: growth of efflux-deficient E. coli DRC39 – strain DRC39, OD650, 24 h, E. coli filamentation inducers, primary screen (AID 1178).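 Also: growth measured as culture turbidity by optical density at 650 nm; test concentration not given here.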 The conditions noted are these: E. coli DRC39 acrAB, higher = more signal, called active from +8 up or from −8 down.
A short description of test [8]: growth of efflux-deficient E. coli DRC39 – strain DRC39, OD650, 48 h, E. coli filamentation inducers, primary screen (AID 1179).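 Also: screen aims at cell division blockers that make cells filament.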 The conditions noted are these: E. coli DRC39 delta-acrAB growth, higher = more signal, called active from +8 up or from −8 down.
Test [9] is described as follows: viability profiling in RPMI8226 myeloma cells – cell-based, resazurin fluorescence, basal, 24 h, PK04 Diversity Set, profiling panel (AID 1180).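 Also: RPMI8826 multiple myeloma cell line at 5000 cells per well; test concentration not given here.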 The conditions noted are these: higher = more signal.
Test [10] concerns the target E3 ubiquitin-protein ligase XIAP (Homo sapiens) (UniProt P98170). The test can be described thus: small molecules binding XIAP protein – biophysical, small-molecule microarray, fluorescence 635 nm, primary screen (AID 1181).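 Also: score merges 667 nm emission and signal to noise over triplicate slides.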 Conditions: higher = more signal.

The source made the active and inactive calls. Unless noted, no rule for the calls is given here.

Dihydroorotate dehydrogenase (quinone), mitochondrial (Plasmodium falciparum (isolate 3D7)), sequence (Q08210 whole entry, looked up): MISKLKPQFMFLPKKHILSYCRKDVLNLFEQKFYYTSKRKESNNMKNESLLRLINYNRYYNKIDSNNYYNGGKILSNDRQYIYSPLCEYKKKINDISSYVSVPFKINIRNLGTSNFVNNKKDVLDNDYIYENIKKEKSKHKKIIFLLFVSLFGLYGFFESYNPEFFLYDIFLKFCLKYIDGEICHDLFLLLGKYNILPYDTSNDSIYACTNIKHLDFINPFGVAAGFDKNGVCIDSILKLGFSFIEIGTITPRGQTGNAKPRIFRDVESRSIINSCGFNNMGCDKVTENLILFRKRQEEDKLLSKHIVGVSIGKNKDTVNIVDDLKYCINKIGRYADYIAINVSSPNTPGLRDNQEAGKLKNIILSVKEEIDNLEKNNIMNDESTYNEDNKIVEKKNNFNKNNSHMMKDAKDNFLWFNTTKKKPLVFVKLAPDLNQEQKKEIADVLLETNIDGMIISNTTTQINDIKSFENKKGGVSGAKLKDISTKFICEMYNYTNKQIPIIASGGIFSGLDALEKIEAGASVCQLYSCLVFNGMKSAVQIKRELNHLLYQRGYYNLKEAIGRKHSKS
E3 ubiquitin-protein ligase XIAP (Homo sapiens), sequence (P98170 whole entry, looked up): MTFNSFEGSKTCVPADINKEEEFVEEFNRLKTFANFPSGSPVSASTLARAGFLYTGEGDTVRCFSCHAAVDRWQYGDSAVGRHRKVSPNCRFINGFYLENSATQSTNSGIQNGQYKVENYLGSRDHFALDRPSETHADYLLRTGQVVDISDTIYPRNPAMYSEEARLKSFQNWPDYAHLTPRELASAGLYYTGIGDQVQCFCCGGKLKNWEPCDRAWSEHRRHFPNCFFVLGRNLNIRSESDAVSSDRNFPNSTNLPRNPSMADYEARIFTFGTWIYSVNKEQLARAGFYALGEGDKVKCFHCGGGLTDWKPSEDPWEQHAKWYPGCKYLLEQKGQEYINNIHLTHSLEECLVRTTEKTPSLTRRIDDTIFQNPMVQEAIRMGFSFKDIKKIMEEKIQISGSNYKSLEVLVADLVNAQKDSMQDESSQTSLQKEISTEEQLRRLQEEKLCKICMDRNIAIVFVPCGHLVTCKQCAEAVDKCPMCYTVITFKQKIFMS

Turning to `COc1ccc(C#Cc2ccc3c(c2)[C@]2(C(=O)N3)[C@H](c3ccccc3OCCO)N3[C@H](c4ccccc4)[C@H](c4ccccc4)OC(=O)[C@H]3[C@@H]2C(=O)Nc2nc3ccccc3s2)cc1`, the z-score in test [1] was -0.927; in test [2], 1.35 (inactive); in test [3], -0.545 (inactive); in test [5], 2.77 (inactive); in test [6], 2.93 (inactive); in test [7], 0.0225 (inactive). Besides, the figures for the z-score in [8] and in [9] were 0.132 (inactive) and -1.76, respectively. For the same compound, the composite z-score was -30.7 (active) in [4] and 0.0471 in test [10].
On to `C=CCOC(=O)[C@H]1[C@@H]2C(=O)O[C@@H](c3ccccc3)[C@@H](c3ccccc3)N2[C@@H](c2ccc(OCCOC(=O)[C@H]3C[C@H]4C(=O)N[C@@H](CCCCNC(C)=O)C(=O)N4[C@H]3c3cccc(OCCO)c3)cc2)[C@]12C(=O)Nc1ccccc12`, for which the z-score in test [1] is 0.514; in [2] it was 0.922 (inactive); in test [3] it was 0.618 (inactive); in [5], 3.14 (inactive); in [6], 1.29 (inactive); in test [7], 0.561 (inactive). For the same compound, the z-score was -0.581 (inactive) in [8] and 0.491 in test [9]. Also, the composite z-score in [4] is 0.592 (inactive); in test [10] it was -0.0338.
For the compound `CC(C)N1C(=O)C[C@@](C(=O)NCC(F)(F)F)(c2ccc([N+](=O)[O-])cc2)[C@H]1c1ccc(CO)cc1`, the z-score in test [1] was -0.228; in test [2], -0.957 (inactive); in test [3], 1.26 (inactive); in [5], 0.255 (inactive); in test [6] it was -1.09 (inactive); in [7], 0.818 (inactive). For the same compound, the z-score was 0.629 (inactive) in test [8] and 0.939 in [9]. Further, the composite z-score was -0.297 (inactive) in test [4] and -0.0448 in test [10].
On to `O=C(c1ccccc1)N1C(=O)[C@@]2(Cc3ccccc31)N=C(c1ccc(OCCCO)cc1)O[C@H]2c1ccccc1`, for which the z-score is -1.01 in [1]; -0.123 (inactive) in test [2]; -2.94 (inactive) in test [3]; 0.702 (inactive) in [5]; 0.655 (inactive) in test [6]; -0.399 (inactive) in [7]. Moreover, the figures for the z-score in test [8] and in test [9] were -0.239 (inactive) and -3.43, respectively. The figures for the composite z-score in [4] and in test [10] were -0.138 (inactive) and 0.327, respectively.
Turning to `CC(C)NC(=O)[C@@]1(c2ccc([N+](=O)[O-])cc2)CC(=O)N(C2CCCCC2)[C@@H]1c1ccc(CO)cc1I`, the z-score is -0.752 in [1]; -0.148 (inactive) in [2]; 0.507 (inactive) in test [3]; -0.0469 (inactive) in test [5]; 1.4 (inactive) in test [6]; 0.543 (inactive) in [7]. Besides, the z-score in [8] is 0.0026 (inactive); in test [9], 0.636. For the same compound, the figures for the composite z-score in test [4] and in test [10] were 0.968 (inactive) and -0.177, respectively.
Turning to `O=C1OCCC/C=C\[C@H]2OC34C=CCN(Cc5ccccc5)C(=O)[C@H]3N(CCCO)C(=O)[C@@H]4C12` (stereo not given in full), the z-score in test [1] is -0.203; in [2] it was 1.29 (inactive); in test [3], 0.794 (inactive); in [5], -1.16 (inactive); in test [6], 1.29 (inactive); in test [7] it was 0.625 (inactive). Further, the z-score in test [8] is 0.59 (inactive); in [9] it was 1.35. In addition, the composite z-score in [4] was 0.905 (inactive); in test [10], -0.0876.
With `CCCCCN1CC=CC23O[C@@H]4/C=C\CCC(C)OC(=O)C4[C@H]2C(=O)N(C(C)CO)[C@@H]3C1=O` (stereo not given in full), the z-score in [1] was 0.194; in test [2], 0.142 (inactive); in test [3], -0.139 (inactive); in test [5] it was -0.0153 (inactive); in [6] it was 0.449 (inactive); in test [7] it was 0.866 (inactive). Moreover, the values for the z-score in test [8] and in test [9] were 0.657 (inactive) and 1.07, respectively. Moreover, the composite z-score in test [4] is 0.005 (inactive); in test [10], -0.127.
In the case of `O=C1N(Cc2ccccc2)c2ccccc2[C@@H]2OC(c3ccc(OCCCO)cc3)=N[C@]12CCS(=O)(=O)c1ccccc1`, the z-score in test [1] is -0.477; in test [2], 1.48 (inactive); in test [3] it was -0.444 (inactive); in test [5], 1.71 (inactive); in test [6] it was 2.25 (inactive); in [7] it was -0.0853 (inactive). Besides, the z-score is -0.292 (inactive) in [8] and -0.18 in test [9]. For the same compound, the composite z-score was -0.244 (inactive) in test [4] and -0.0918 in test [10].
As for `CN1C=C(C(=O)OCCS(C)(=O)=O)C(C(=O)OCCS(C)(=O)=O)=CC(c2ccc(CO)cc2)=CC1C1CC1` (stereo not given), the z-score was -0.15 in test [1]; -1.68 (inactive) in [2]; -0.83 (inactive) in [3]; -0.447 (inactive) in test [5]; 0.0635 (inactive) in test [6]; 0.815 (inactive) in test [7]. Further, the z-score in test [8] is 0.63 (inactive); in [9] it was -0.189. Also, the composite z-score in [4] is -0.524 (inactive); in [10], -0.359.
For the compound `COCCOC(=O)N1C(=O)[C@@]2(c3cc(C#Cc4ccc(OC)cc4)ccc31)[C@H](c1ccccc1OCCO)N1[C@H](c3ccccc3)[C@H](c3ccccc3)OC(=O)[C@H]1[C@@H]2C(=O)NC[C@H](O)c1ccccc1`, the z-score was 0.48 in [1]; 2.55 (inactive) in test [2]; -0.444 (inactive) in test [3]; 3.27 (inactive) in test [5]; 3.17 (inactive) in test [6]; 0.418 (inactive) in [7]. Also, the z-score is 0.127 (inactive) in test [8] and -0.82 in test [9]. The composite z-score was -1.22 (inactive) in test [4] and -0.0421 in test [10].
For the compound `CN(C)CCCC[C@@H]1NC(=O)[C@H]2C[C@@H](C(=O)NCCCCCCN)[C@@H](c3ccc(O)cc3)N2C1=O`, the z-score in test [1] is -0.24; in test [2], -0.343 (inactive); in test [3], 0.696 (inactive); in [5], -0.338 (inactive); in test [6] it was 0.578 (inactive); in [7] it was 0.332 (inactive). In addition, the z-score in test [8] is 0.458 (inactive); in [9] it was 0.683. The composite z-score in [4] was -1.31 (inactive); in test [10], 0.121.

(Values after PubChem BioAssay.)
